# Sampled rows, rich in hits. Any-hit rate of the full collection: about 7.9%.
# Marburg entry inh – blocks Marburg virus binding to or entry into cells. Marburg virus pseudotyped entry inhibition, cell reporter. Potency, µM (titrated, usually from 37.8 µM), without a hit: top-dose activity change, negative = inhibition, actives largely listed as inhibitors. 300,000 tested, 1.8% active; calls by dose curve; tested in HEK293 cells; also: potency is read from the fitted curve at half-maximal effect
# HCMV antiviral – human cytomegalovirus inhibition. 410,000 tested, 4.5% active. activity change, negative = inhibition, % at 57.5 µM. HFF cells, HCMV-luciferase reporter, 72 h; hits give low values; in the data active = activity change below about -60%; inconclusive = no clear call, values can overlap the other calls; inactive = above about -39%
#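 Compounds were evaluated in HFFs infected with an HCMV luciferase reporter virus (MOI 1 PFU/cell). Luciferase in lysates collected 72 h post infection served as the replication measure.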
# Lassa entry inh – Lassa virus entry inhibition; Lassa virus pseudotype entry inhibition, cell reporter; Potency, µM (titrated, usually from 37.9 µM), for inactives: at the top dose activity change, negative = inhibition, most hits filed as inhibitors; 300,000 tested, 1.2% active; calls by dose curve; tested in HEK293 cells; also: potency is read from the fitted curve at half-maximal effect; nearly all actives have a fitted effect of over 50% in size
# FMDV inh – antivirals against foot and mouth disease virus. Potency, µM (series often up to 57.9 µM), inactives show at the top dose activity change, negative = inhibition, actives largely listed as inhibitors. FMDV antiviral cell-based qHTS. 410,000 tested, 1.2% active; calls by dose curve; tested in HEK293T cells; also: read-out not given here; potency is read from the fitted curve at half-maximal effect; nearly all actives have a fitted effect of over 45% in size
# HCV inh – blocks hepatitis C virus; Huh7.5.1 HCVcc-Cre infection, luciferase reporter, 44 h; Potency, µM (series often up to 41.8 µM), for inactives: at the top dose activity change, negative = inhibition, most hits filed as inhibitors; 340,000 tested, 3.4% active; active = well fitted inhibition curve with a large enough effect; inconclusive = small, poorly fitted or top-dose-only effect, or another doubt; inactive = no such curve, though single readings can be large or run the other way; also: potency is read from the fitted curve at half-maximal effect
#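 Reporter virus HCVcc-Cre (~0.5 moi) infects cells exposed to compound; seeding density 1,000 cells/well with 4 h settling beforehand. Luminescence, 15 sec read, taken 44 h post-infection following a 15 min RT substrate incubation.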
# * hit, by the source's call; u = inconclusive; x = not tested or not shown; + = active, no number; [ ] = dose if it differs, or a comment. % is scaled to controls: 0 for no effect and ±100 for the full control effect.
SMILES,Marburg entry inh,HCMV antiviral,Lassa entry inh,FMDV inh,HCV inh
Cc1noc(C)c1COC(=O)c1cccc(S(=O)(=O)N2c3ccccc3CC2C)c1 (stereo not given),u,-3,u,u,11µM*
Cc1ccc(C(=O)NCCCn2ccnc2)cc1[N+](=O)[O-],6%,18,-3%,18%,-8%
CSc1ccc(CSCC(=O)N2CCN(S(=O)(=O)c3ccc(C)cc3C)CC2)cc1,x,-20,x,u,8.9µM*
CC(C)(C)NC(=O)CSc1nc(Cc2ccccc2)nc2ccccc12,x,-67*,x,-1%,13µM*
CNc1nnc(-c2ccc(C)cc2)c2ccccc12,22%[46.1 µM],u,7.9µM*,-24%,u
CC(=O)N1CC(C)Sc2ccc(S(=O)(=O)NC3CCCCC3)cc21 (stereo not given),x,u,x,-14%,u
NC(=S)NN=C1c2cc(OCCN3CCOCC3)ccc2-c2ccc(OCCN3CCOCC3)cc21,u,x,u,18µM*,4µM*
CCc1cc(=O)oc2cc(C)c3c(C)coc3c12,u,20,14%,3%,11µM*
COc1ccc(N2CCN(c3cc(C)c4cccc(C)c4n3)CC2)cc1,u,-74*,u,-9%,-6%
Clc1ccc(-c2c[n+](Cc3ccc(Cl)cc3Cl)c3n2CCCCC3)cc1,x,-102*,x,-13%,-22%
CC(=O)Nc1ccc(NC(=O)c2ccc(C)c(S(=O)(=O)Nc3cccc(C)c3)c2)cc1,6.3µM*,-36,-1%[46.1 µM],41%,13µM*
CCC(=NCc1ccco1)c1c(O)n(-c2ccc(OC)cc2)c(=O)[nH]c1=O,11%[46.1 µM],15,1.6µM*,-8%,3%
Cc1cc(S(=O)(=O)N2CCN(Cc3ccc4c(c3)OCO4)CC2)cc(C)c1N1CCCC1=O,-18%,-96*,-9%,u,11%
CCCC(=O)C1=C(c2ccc(C)cc2)N(C(=O)CCC)n2cnnc2S1,x,-95*,10%[46.1 µM],-21%,x
c1ccc(-c2cnnc(-c3ccccn3)n2)cc1,x,-3,x,50%,11%
COc1ccc([C@@H]2[C@@H](C(=O)N3CCCC3)CC(=O)N2C(=O)c2ccccc2)cc1,x,-17,x,x,x
CCOc1ccc(C2C(C(N)=O)=C(C)Nc3nc(SCc4ccccc4F)nn32)cc1 (stereo not given),-9%[46.1 µM],-22,-26%[46.1 µM],-16%,x
C(#Cc1ccccc1)C[N+]1(CC#Cc2ccccc2)CCCCC1,-12%[46.1 µM],-62*,u,u,u
COCCn1c(=S)[nH]c2cc(C(=O)N3CCc4ccccc43)ccc2c1=O,u,-70*,u,7.9µM*,u
O=C(Nc1ccccc1C(F)(F)F)C1(S(=O)(=O)c2ccc(Cl)cc2)CC1,-1%[46.1 µM],-9,4%[46.1 µM],5%,x
COC(=O)[C@@H](Cc1ccccc1)N(Cc1ccccc1)S(=O)(=O)N(Cc1ccccc1)[C@H](Cc1ccccc1)C(=O)OC,x,-96*,x,u,-14%[8.37 µM]
COc1ccc2c(c1)c(CC(=O)Nc1nnc(C3CC3)s1)c(C)n2C(=O)c1ccc(Cl)cc1,3.2µM*,-76*,u,5%,14%
Cc1cc(C(=O)Cn2nnc(-c3ccc(Cl)cc3)n2)c(C)n1CC1CCCO1 (stereo not given),-19%,u,u,x,7.9µM*
Cc1ccc(NC(=O)c2ccc(OC(F)F)cc2)cc1S(=O)(=O)N(C)C,u,-95*,-22%,u,7.9µM*
CC1=C(c2ccc(C)c(C)c2)S(=O)(=O)N(Cc2ccc(C(=O)NCc3cccc(C)c3)cc2)C1=O,u,-3,x,1%,x
SMILES,Marburg entry inh,HCMV antiviral,Lassa entry inh,FMDV inh,HCV inh
CC1(C)Cc2c(sc(NC(=O)c3ccc(C(=O)c4ccccc4)cc3)c2C(N)=O)C(C)(C)N1,u,-100*,u,-29%,u
COc1ccc2c(c1)Sc1ccccc1N2CCN(C)C,11µM*,x,u,-12%,u
COc1ccc(-c2nc(SCC(=O)Nc3ccc4c(c3)OCO4)c(-c3ccccc3)[nH]2)cc1,9%[46.1 µM],-28,7%[46.1 µM],6%,x
CCCC(CCC)C(=O)Nc1ccc2c(c1)N(C(=O)CCN1CCN(C)CC1)c1ccccc1CC2,11µM*,-29,-1%,-18%,u
O=C1C=CC2=C3c4cc(O)c(O)cc4C[C@]3(O)COC2=C1,x,x,x,-26%,x
Cc1cccc(NC(=O)CSc2nc3ccc(NC(=O)COc4ccccc4C)cc3s2)c1,u,-23,u,0%,x
CCC[C@H]1[C@@H](N(C)C)CC[C@@]23CCCN2C(=O)CCC[C@@H]13,x,30,x,x,x
Nc1ccn(Cc2ccccc2)n1,u,43,-27%[46.1 µM],-16%,7%
Fc1ccc(-c2noc3nc(Oc4ccccc4F)ccc23)cc1,x,58,x,x,x
CC(C)[C@H](NC(=O)[C@H]1N2C(=O)c3ccccc3C2SC1(C)C)C(=O)NCc1ccco1 (stereo not given in full),x,+,x,3%,2%
COC(=O)C1CCN(c2nc(CN(C)C3CCOC3)nc3cc(OC)c(OC)cc23)CC1 (stereo not given),x,x,x,-3%,x
CCOc1ccccc1NC(=S)NCCc1ccc(F)cc1,x,-65*,x,22%,u
COc1ccccc1CNC(=O)Cn1cc2c(n1)-c1c(oc(C(=O)N3CCOCC3)c1C)CC2,x,u,-9%[46.1 µM],u,x
CC(=O)c1cc2c(cc1N/C(=N/S(=O)(=O)c1ccc(Cl)cc1)c1ccc(F)cc1)OCO2,x,-14,10%[46.1 µM],9%,x
Cc1ccc(Sc2c(O)c3ccccc3n(C)c2=O)cc1,u,1,-1%,-13%,-16%
Cn1cc(-c2cc3cnc(Nc4ccc5c(c4)OCO5)cc3n2C)cn1,x,-7,x,x,x
O=S(=O)(Nc1cccc(-c2nc3cccnc3s2)c1)c1ccc2c(c1)OCCO2,x,-64*,x,43%,u
O=S(=O)(NCC1CCCO1)c1ccc(Cl)c2ccccc12 (stereo not given),x,-84*,x,83%,x
C[C@@H]1COC(=O)[C@H](Cc2ccc(F)cc2)CC/C=C/C[C@@H](CC(=O)N[C@@H](CO)Cc2ccccc2)C(=O)N1,x,10,x,-13%,3%
Cc1cnc(NC(=O)C2COc3ccccc3O2)s1 (stereo not given),7.9µM*,u,u,-64%,1%
O=C(COC(=O)c1cc([N+](=O)[O-])ccc1N1CCCC1)Nc1ccccc1OC(F)F,-4%,-9,-4%,u,13µM*
Cc1cc(NC(=O)c2ccc(F)cc2)n(-c2ccccn2)n1,-16%[46.1 µM],-14,u,-19%,8.9µM*
CCn1cc2nc(SCC(=O)Nc3ccc(OC)cc3OC)n(Cc3ccc(Cl)cc3)c(=O)c2n1,u,-29,u,47%,x

# Screening results from PubChem BioAssay.
